“And” between values parts separate entries of the source, which are not always exact repeats. Equal entries are not always repeated. Inconclusive results are not listed. A number with no mark means an inactive call. The source made the active and inactive calls. The call rests on the fitted dose curve; in most records, active means well fitted inhibition curve with a large enough effect; inconclusive means small, poorly fitted or top-dose-only effect; inactive means flat fitted curve, though single readings scatter.

Drawing on PubChem BioAssay (NCATS), this text covers Potency, max response and outcome for 37 molecules.
On the % scale 0 is the no-effect control and ±100 the full control effect; potency means the concentration at half of the fitted maximal effect.

This assay has as its system CRL-7250. The assay is described as follows: Cytotoxic Profiling of Annotated Libraries Using Quantitative High-Throughput Screening (AID 1296008). Further: nearly all actives have a fitted effect of over 60% in size. As to conditions: Five cell lines viability, CellTiter-Glo ATP luminescence, 48-72 h; max response: stronger effect = lower value. The method in brief:
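Compounds were pin-transferred onto cells and incubated 48 or 72 hr at 37 degree Celsius, 95% humidity. CellTiter-Glo was added, plates sat 10 min at room temperature, then ATP-coupled luminescence was imaged as the viability read-out.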
(ATP-based viability assays read luminescence as a measure of living cells.)
For `COc1ccc(-c2c(-c3ccc(O)cc3O)n[nH]c2C)cc1`, the Potency was 30.3 µM (active). Turning to `C[C@]12CCC(=O)C=C1CC[C@@H]1[C@@H]2[C@@H](O)C[C@@]2(C)[C@H]1CC[C@]2(O)C(=O)CO`, the max response was 3.48%. In the case of `CNC(=O)c1ccc(C)c(-n2c(C)cc(OCc3ccc(F)cc3F)c(Br)c2=O)c1`, the max response is -9.42%. The same measure, in the same setting: the result for `COc1ccc2c3n(c(=NC(=O)c4cccnc4)nc2c1OC)CCN3` reads -15.5%. Take `CCOc1cc(C(=O)Nc2ccc(Cl)c(-c3nc4ccccc4[nH]3)c2)cc(OCC)c1OCC`: the molecule was called inactive. In the case of `Nc1nc2[nH]cc(CCc3ccc(C(=O)N[C@@H](CCC(=O)O)C(=O)O)cc3)c2c(=O)[nH]1`, the max response is -1.95%. Turning to `CO[C@@H]1[C@H](N(C)C(=O)c2ccccc2)C[C@H]2O[C@]1(C)n1c3ccccc3c3c4c(c5c6ccccc6n2c5c31)C(=O)NC4`, the Potency is 1.48 µM (active). Turning to `CS(=O)(=O)c1ccc(C(=O)Nc2ccc(Cl)c(-c3ccccn3)c2)c(Cl)c1`, the max response is -4.31% and 3.97%. Still for that read-out and setting: the result for `O=C(O)[C@@H](c1ccc(OCc2ccc3ccccc3n2)cc1)C1CCCC1` reads -8.88%. On the same count and under the same terms, the result for `O=c1[nH]c(-c2ccc(C(F)(F)F)cc2)nc2c1CSCC2` reads -16.3%. As to `CNCc1ccc(-c2[nH]c3cc(F)cc4c3c2CCNC4=O)cc1`, the molecule was called inactive. Regarding `CCCS(=O)(=O)Nc1ccc(F)c(C(=O)c2c[nH]c3ncc(Cl)cc23)c1F`, the max response is -1.21%. On the same count and under the same terms, as for `Cc1c(CCOc2ccc(C(=O)O)cc2)c2cc(Cl)ccc2n1C(c1ccccc1)c1ccccc1`, the figure is -5.22%.

Take `CC(C)(Sc1ccc(CCN(CCCCC2CCCCC2)C(=O)NC2CCCCC2)cc1)C(=O)O`: the max response was -21.5% and -0.943%. As for `O=S(=O)(N=Cc1c(O)ccc2ccccc12)c1cccs1`, the max response is -0.432%.

Regarding `NC(=O)c1ccc(-c2nc(-c3ccc4c(c3)OCO4)c(-c3ccccn3)[nH]2)cc1`, the max response was 3.54%.

As for `Cc1ccccc1C(C(=O)NC1CCCC1)N(C(=O)Cn1cnc2ccccc21)c1cccc(F)c1` (configuration not stated), the max response was 1.73%. For the molecule `CCOC(=O)N[C@@H]1CC[C@@H]2[C@@H](C1)C[C@H]1C(=O)O[C@H](C)[C@H]1[C@@H]2C=Cc1ccc(-c2cccc(F)c2)cn1`, the max response was -6.96%. `Cn1c(=O)c(F)c(Nc2ccc(I)cc2F)c2c(=O)n(C[C@@H](O)CO)cnc21`: the Potency was 0.935 µM (active). On to `c1ccc([C@H]2CN3CCSC3=N2)cc1`, for which the max response was -3.88% and 4.82%. As to `COc1cc2nccc(Oc3ccc(NC(=O)NC4CC4)c(Cl)c3)c2cc1C(N)=O`, the Potency is 0.92 µM (active). As to `CCCn1c(=O)c2[nH]c(C34CC5CC3C[C@@H](C5)C4)nc2n(CCC)c1=O`, the molecule was classed as inactive. Take `O=C(Nc1ccc(F)c(C(F)(F)F)c1)Nc1nnc(-c2ccncc2)s1`: the max response was 2.14%.

`O=C(O)COCCN1CCN(C(c2ccccc2)c2ccc(Cl)cc2)CC1` (configuration not stated): the max response is -0.386%.

`N#CC[C@H](C1CCCC1)n1cc(-c2ncnc3[nH]ccc23)cn1`: the max response was -20.9% and 3.07%. Take `COc1cc(Nc2ncc3c(n2)-c2ccc(Cl)cc2C(c2c(F)cccc2OC)=NC3)ccc1C(=O)O`: the Potency was 20.6 µM (active). For `Nc1cccc(S(=O)(=O)N2CCCN(S(=O)(=O)c3ccc4c(c3)OCCO4)CC2)c1`, the max response was 0.264%. With `COc1ccccc1[C@H](c1cccc2ccccc12)[C@@](C)(C#N)C(=O)N1CCC(c2cccc(C(F)(F)F)c2)CC1`, the Potency was 26.4 µM (active). On the same count and under the same terms, the result for `O=C(c1cc(Cc2n[nH]c(=O)c3ccccc23)ccc1F)N1CCN(C(=O)C2CC2)CC1` reads 9.35 µM (active); that for `COc1ccc(-c2ccc3c(N4CCOC[C@H]4C)nc(N4CCOC[C@H]4C)nc3n2)cc1CO`, 0.0093 µM (active).

As to `CCN(CC)CCCC(C)Nc1nc(C)cc(Nc2ccc3nc(C)cc(N)c3c2)n1` (configuration not stated), the max response is -4.56%.

For `COc1ccc(CC2=NN3C([C@@H](CCc4ccccc4)[C@@H](C)O)=NC(C)C3C(=O)N2)cc1OC` (some centres not stated), the max response is -0.833%. Consider `CC1(C)Cc2c(-c3ccccc3)c(-c3ccc(Cl)cc3)c(CC(=O)O)n2C1`, for which the max response was 2.44%. Consider `C[C@H](NC(=O)Cc1cc(F)cc(F)c1)C(=O)N[C@@H]1C(=O)N(C)c2ccccc2-c2ccccc21`, for which the call was inactive. For `COc1ccc(COc2cc3oc(=O)c4cc(C(C)O)ccc4c3cc2OC)cc1` (configuration not stated), the Potency is 10.5 µM (active). As to `CCCCCCCc1ccc(CCc2cccc(O)c2C(=O)O)cc1`, the max response is -0.808%. Same read-out and setting: the result for `CC(C)(C)NCC(O)c1ccc(O)c(CO)c1` (configuration not stated) reads -2.87% and 2.98%.
